Results filed as inconclusive are left out. The source made the active and inactive calls. The calls were made as follows: active = hit-call score of the fitted dose curve at least 0.9, where 1 is the maximum; inconclusive = response in the unintended direction; inactive = score below 0.9.
Assays:
[1] = target: Cellular tumor antigen p53 (Homo sapiens) (UniProt P04637); test: TOX21_p53_BLA_p2_ratio: Tox21 HCT-116 p53 Agonism Beta-lactamase Assay, Ratio, Phase 2 (AID 2283592)
Summary of the method: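 HCT116 cells carrying a p53-responsive beta-lactamase reporter were plated, incubated 5 h at 37C, then dosed with compounds in DMSO (217-fold dilution) for 16 h. CCF4-AM substrate was added for 2 h at room temperature; the 460/530 nm emission ratio gave gain-of-signal activity relative to DMSO.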

[2] = TOX21_p53_BLA_p3_viability: Viability Assessment in the Tox21 HCT-116 p53 Agonism Beta-lactamase Assay, Phase 3 (AID 2283593);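 also: cells exposed to compound for 16 h before reading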
Summary of the method: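 HCT116 cells, 4000/well, dosed 5 h after plating by pin transfer (217-fold dilution from DMSO stock) and incubated 16 h at 37C, 5% CO2. Viability read as ATP luminescence with CellTiter-Glo after 30 min at room temperature.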

[3] = TOX21_p53_BLA_p4_viability: Viability Assessment in the Tox21 HCT-116 p53 Agonism Beta-lactamase Assay, Phase 4 (AID 2283597);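 also: hits lower the luminescence signal meaning cytotoxicity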
Summary of the method: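 HCT116 p53-bla cells (4000/well) rested 5 h at 37C, then received compounds in DMSO (217-fold dilution) for 16 h at 37C, 5% CO2. CellTiter-Glo was added after the CCF4-AM read, and luminescence was read after 30 min at room temperature.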

[4] = target: Cellular tumor antigen p53 (Homo sapiens) (UniProt P04637); test: TOX21_p53_BLA_p5_ratio: Tox21 HCT-116 p53 Agonism Beta-lactamase Assay, Ratio, Phase 5 (AID 2283599)
Summary of the method: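 HCT-116 p53-bla cells (4000/well) plated 5 h, dosed with compound (217-fold DMSO dilution) for 16 h at 37 C; CCF4-AM substrate 2 h at room temperature. Activity is the 460/530 nm emission ratio (405 nm excitation), fitted in gain-of-signal direction versus DMSO.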

[5] = TOX21_p53_BLA_p5_viability: Viability Assessment in the Tox21 HCT-116 p53 Agonism Beta-lactamase Assay, Phase 5 (AID 2283600)
Summary of the method: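 Cells were plated at 4000/well, rested 5 h at 37C, then given compounds in DMSO (217-fold dilution) for 16 h at 37C, 5% CO2. Following the CCF4-AM beta-lactamase read, CellTiter-Glo was added and luminescence was read after 30 min at room temperature.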

[6] = target: Cellular tumor antigen p53 (Homo sapiens) (UniProt P04637); test: TOX21_p53_BLA_p3_ratio: Tox21 HCT-116 p53 Agonism Beta-lactamase Assay, Ratio, Phase 3 (AID 2283596)
Summary of the method: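 HCT116 p53-bla cells (4000/well) given compound in DMSO (217-fold dilution) after 5 h, incubated 16 h at 37C. CCF4-AM substrate 2 h at room temperature; 460/530 nm emission ratio, gain fitted against DMSO.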

[7] = target: Cellular tumor antigen p53 (Homo sapiens) (UniProt P04637); test: TOX21_p53_BLA_p4_ratio: Tox21 HCT-116 p53 Agonism Beta-lactamase Assay, Ratio, Phase 4 (AID 2283601)
Summary of the method: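 HCT-116 p53 beta-lactamase reporter cells (4000/well) preincubated 5 h, then compound (217-fold dilution of DMSO stock) for 16 h at 37C. CCF4-AM substrate added 2 h at room temperature; 460/530 nm emission ratio fitted upward versus DMSO.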

Sequence of Cellular tumor antigen p53 (Homo sapiens) (P04637 whole entry, looked up): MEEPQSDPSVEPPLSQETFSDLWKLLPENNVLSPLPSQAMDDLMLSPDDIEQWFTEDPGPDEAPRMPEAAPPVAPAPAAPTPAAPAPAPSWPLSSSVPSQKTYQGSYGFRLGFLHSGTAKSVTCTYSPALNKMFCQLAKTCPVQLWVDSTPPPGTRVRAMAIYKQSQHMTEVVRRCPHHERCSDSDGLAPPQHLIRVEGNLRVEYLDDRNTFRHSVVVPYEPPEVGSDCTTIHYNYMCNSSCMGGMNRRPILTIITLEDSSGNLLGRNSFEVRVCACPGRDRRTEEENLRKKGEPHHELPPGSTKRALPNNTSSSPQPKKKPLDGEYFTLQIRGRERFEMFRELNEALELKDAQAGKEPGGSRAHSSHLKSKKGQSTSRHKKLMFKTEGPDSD

| Compound | outcome [1] | outcome [2] | outcome [3] | outcome [4] | outcome [5] | outcome [6] | outcome [7] | AC50 [7] |
| --- | --- | --- | --- | --- | --- | --- | --- | --- |
| CCCCN(CCCC)C(=S)SSC(=S)N(CCCC)CCCC | inactive | inactive | inactive | inactive | inactive | – | – | – |
| Nc1nnc(-c2cccc(Cl)c2Cl)c(N)n1 | inactive | inactive | – | – | – | inactive | inactive | – |
| NS(=O)(=O)Cc1noc2ccccc12 | inactive | inactive | inactive | inactive | – | – | inactive | – |
| O=C(C=Cc1ccc(O)c(O)c1)O[C@@H]1C[C@](O)(C(=O)O)C[C@@H](O)[C@H]1O | inactive | inactive | inactive | inactive | – | – | inactive | – |
| CCCCCCCCCCCCCCC(=O)NC(CO)CCCCCCCCCCCCCC (stereo unspecified) | inactive | inactive | inactive | inactive | – | – | – | – |
| C=CCn1c(=O)n([C@@H]2O[C@H](CO)[C@@H](O)[C@H]2O)c2nc(N)[nH]c(=O)c21 | inactive | inactive | – | – | – | inactive | inactive | – |
| CC1CS(=O)(=O)CCN1N=Cc1ccc([N+](=O)[O-])o1 (stereo unspecified) | inactive | inactive | inactive | inactive | – | – | – | – |
| CCOC(=O)C(C)C(C)=O (stereo unspecified) | inactive | inactive | inactive | inactive | inactive | – | inactive | – |
| FC(F)(F)c1ccc(Cl)cc1Cl | inactive | inactive | inactive | inactive | – | – | inactive | – |
| COc1ccc(S(=O)(=O)N2c3ccc(Cl)cc3[C@@](O)(c3ccccc3Cl)[C@H]2C(=O)N2CCC[C@@H]2C(N)=O)cc1OC | inactive | inactive | inactive | inactive | – | – | – | – |
| O=C(O)c1ccccc1Nc1cc(Cl)ccc1C(=O)O | inactive | inactive | inactive | inactive | inactive | – | inactive | – |
| NS(=O)(=O)c1ccc(NC(=O)CCC(=O)O)cc1 | inactive | inactive | inactive | inactive | inactive | – | inactive | – |
| COC[C@H](c1ccc(C(F)(F)F)cc1)N1CCN(C2(C)CCN(C(=O)c3c(C)ncnc3C)CC2)C[C@H]1C | inactive | inactive | inactive | inactive | inactive | – | inactive | – |
| COc1cc2c(cc1N)oc1ccccc12 | inactive | inactive | inactive | inactive | inactive | – | – | 66.1 µM (active) |
| Cc1ccc(O)c([N+](=O)[O-])c1 | inactive | inactive | inactive | – | – | – | – | – |
| O=C(Cl)c1ccc(F)c(Cl)c1 | inactive | inactive | inactive | – | – | – | – | – |

From PubChem BioAssay (EPA / NIEHS)
